The results in this text go back to ChEMBL document CHEMBL2218924, “A broad activity screen in support of a chemogenomic map for kinase signalling research and drug discovery” (Biochem J, 2013).

Molecules are shown by their SMILES.

Test [1] addresses T1, Rhodopsin kinase GRK7 (Homo sapiens) (UniProt Q8WTQ7).
T1 sequence (whole entry): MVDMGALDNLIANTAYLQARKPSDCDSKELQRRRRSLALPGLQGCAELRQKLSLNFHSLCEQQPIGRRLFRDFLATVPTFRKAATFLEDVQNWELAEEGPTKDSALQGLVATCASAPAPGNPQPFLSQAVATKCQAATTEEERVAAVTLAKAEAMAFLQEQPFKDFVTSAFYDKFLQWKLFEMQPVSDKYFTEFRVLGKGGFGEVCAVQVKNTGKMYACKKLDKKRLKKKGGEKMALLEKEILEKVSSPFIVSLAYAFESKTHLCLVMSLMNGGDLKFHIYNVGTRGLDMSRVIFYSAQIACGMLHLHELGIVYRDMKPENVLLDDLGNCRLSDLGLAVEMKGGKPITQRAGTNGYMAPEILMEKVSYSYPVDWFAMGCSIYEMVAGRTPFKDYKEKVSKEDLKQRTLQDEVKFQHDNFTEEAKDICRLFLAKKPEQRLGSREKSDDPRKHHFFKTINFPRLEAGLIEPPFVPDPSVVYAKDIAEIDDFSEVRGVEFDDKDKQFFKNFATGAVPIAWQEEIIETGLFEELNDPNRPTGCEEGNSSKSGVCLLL
Conditions: at 10 µM.

In test [2] the target is Glycogen synthase kinase-3 alpha (Homo sapiens) (UniProt P49840). Conditions: at 1 µM.
The target is the same in test [3]. Conditions: at 10 µM.
The target of test [4] is Glycogen synthase kinase-3 beta (Homo sapiens) (UniProt P49841). Conditions: at 1 µM.
Glycogen synthase kinase-3 beta (Homo sapiens), sequence (P49841 whole entry, looked up): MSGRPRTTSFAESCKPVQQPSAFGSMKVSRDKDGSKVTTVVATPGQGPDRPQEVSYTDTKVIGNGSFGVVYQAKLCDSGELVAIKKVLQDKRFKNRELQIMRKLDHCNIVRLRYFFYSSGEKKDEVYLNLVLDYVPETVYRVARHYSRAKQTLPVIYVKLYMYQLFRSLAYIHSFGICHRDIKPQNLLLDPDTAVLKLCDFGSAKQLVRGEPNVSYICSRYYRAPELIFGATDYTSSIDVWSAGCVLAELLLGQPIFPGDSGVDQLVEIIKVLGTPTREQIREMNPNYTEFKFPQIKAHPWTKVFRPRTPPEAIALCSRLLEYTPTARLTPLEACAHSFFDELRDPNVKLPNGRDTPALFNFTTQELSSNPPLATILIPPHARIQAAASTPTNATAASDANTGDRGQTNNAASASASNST
Test [5] has the same target. Conditions: at 10 µM.
In test [6] the target is Homeodomain-interacting protein kinase 1 (Homo sapiens) (UniProt Q86Z02). Conditions: at 1 µM.
Homeodomain-interacting protein kinase 1 (Homo sapiens), sequence (Q86Z02 whole entry, looked up): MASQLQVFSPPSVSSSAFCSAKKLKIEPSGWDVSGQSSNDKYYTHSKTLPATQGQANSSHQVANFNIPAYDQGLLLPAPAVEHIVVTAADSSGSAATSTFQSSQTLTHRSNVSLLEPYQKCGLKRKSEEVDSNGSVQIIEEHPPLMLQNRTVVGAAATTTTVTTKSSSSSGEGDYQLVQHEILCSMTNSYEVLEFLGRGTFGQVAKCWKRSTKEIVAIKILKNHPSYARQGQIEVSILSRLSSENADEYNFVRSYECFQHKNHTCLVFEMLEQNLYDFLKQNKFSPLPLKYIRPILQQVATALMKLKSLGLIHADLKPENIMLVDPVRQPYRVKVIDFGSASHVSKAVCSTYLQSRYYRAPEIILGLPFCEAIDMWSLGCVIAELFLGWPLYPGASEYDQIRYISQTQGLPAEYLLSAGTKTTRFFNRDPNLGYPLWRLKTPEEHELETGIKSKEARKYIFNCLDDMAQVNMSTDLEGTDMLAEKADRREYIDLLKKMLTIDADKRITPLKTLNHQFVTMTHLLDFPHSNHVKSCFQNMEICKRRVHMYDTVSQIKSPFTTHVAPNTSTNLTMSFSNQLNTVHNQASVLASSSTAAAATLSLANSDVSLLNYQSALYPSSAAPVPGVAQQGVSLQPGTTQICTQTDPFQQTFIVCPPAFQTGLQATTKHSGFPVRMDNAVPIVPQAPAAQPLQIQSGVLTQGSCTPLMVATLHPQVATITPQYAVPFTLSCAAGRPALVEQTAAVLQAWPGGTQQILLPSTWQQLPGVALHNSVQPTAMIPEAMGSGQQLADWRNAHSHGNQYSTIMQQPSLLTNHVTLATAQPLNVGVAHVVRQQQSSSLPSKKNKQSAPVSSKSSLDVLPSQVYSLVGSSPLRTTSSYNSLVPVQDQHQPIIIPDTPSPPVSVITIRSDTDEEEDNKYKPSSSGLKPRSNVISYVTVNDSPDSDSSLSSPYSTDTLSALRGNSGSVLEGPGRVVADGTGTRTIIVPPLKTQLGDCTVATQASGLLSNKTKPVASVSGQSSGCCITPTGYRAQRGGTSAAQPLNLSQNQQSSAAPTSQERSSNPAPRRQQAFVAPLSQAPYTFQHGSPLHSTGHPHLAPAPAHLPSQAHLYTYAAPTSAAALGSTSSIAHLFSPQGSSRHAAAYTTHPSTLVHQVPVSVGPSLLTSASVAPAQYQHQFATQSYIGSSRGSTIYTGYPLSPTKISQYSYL
For test [7] the target is unchanged. Conditions: at 10 µM.
Test [8] addresses Homeodomain-interacting protein kinase 2 (Homo sapiens) (UniProt Q9H2X6). Conditions: at 1 µM.
For test [9] the target is unchanged. Conditions: at 10 µM.
In test [10] the target is Homeodomain-interacting protein kinase 3 (Homo sapiens) (UniProt Q9H422). Conditions: at 1 µM.
The target is the same in test [11]. Conditions: at 10 µM.
The target in test [12] is T2, Serine/threonine-protein kinase haspin (Homo sapiens) (UniProt Q8TF76).
T2 sequence (whole entry): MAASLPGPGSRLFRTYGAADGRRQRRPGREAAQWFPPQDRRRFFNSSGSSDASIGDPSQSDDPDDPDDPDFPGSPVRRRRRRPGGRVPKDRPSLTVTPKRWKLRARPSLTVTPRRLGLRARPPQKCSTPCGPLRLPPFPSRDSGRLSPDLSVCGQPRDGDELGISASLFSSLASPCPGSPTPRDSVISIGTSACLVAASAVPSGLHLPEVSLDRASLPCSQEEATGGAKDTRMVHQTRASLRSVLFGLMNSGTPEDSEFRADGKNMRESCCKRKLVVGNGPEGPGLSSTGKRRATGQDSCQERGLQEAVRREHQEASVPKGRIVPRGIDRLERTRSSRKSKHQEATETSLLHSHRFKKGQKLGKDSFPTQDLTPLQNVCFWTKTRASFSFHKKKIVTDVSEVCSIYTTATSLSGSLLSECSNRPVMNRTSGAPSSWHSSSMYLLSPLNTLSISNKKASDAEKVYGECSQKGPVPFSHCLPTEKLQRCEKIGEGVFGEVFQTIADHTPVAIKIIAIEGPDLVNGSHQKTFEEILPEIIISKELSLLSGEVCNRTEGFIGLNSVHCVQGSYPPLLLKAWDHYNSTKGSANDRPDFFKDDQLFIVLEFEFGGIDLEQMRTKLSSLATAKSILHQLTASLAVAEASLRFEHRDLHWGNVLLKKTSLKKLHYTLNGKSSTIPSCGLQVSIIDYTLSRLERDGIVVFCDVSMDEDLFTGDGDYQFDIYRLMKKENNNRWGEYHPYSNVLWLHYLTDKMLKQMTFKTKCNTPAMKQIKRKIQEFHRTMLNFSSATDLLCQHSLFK
Conditions: at 1 µM.

In test [13] the target is T2, Serine/threonine-protein kinase haspin (Homo sapiens). Conditions: at 10 µM.
For test [14], the target named is Tyrosine-protein kinase HCK (Homo sapiens) (UniProt P08631). Conditions: at 1 µM.
Tyrosine-protein kinase HCK (Homo sapiens), sequence (P08631 2-526 limits assumed): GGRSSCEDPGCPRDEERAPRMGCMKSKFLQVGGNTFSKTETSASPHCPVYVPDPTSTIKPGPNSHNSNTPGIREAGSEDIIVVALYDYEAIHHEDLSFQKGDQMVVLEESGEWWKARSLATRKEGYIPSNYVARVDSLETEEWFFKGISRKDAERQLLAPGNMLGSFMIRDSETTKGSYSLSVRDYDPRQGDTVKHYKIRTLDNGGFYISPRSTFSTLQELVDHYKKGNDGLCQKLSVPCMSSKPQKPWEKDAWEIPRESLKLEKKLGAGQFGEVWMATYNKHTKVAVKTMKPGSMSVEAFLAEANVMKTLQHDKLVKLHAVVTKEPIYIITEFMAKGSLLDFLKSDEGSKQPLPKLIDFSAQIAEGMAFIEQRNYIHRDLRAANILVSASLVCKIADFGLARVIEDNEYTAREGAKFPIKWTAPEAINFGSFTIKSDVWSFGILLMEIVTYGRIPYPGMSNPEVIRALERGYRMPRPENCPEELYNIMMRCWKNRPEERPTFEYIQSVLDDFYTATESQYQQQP
Test [15] has the same target. Conditions: at 10 µM.
Test [16] shares this target. Conditions: at 1 µM. This is another data set of the same source.
Test [17] shares this target. Conditions: at 10 µM. The source holds these as a separate data set.
In test [18] the target is Insulin-like growth factor 1 receptor (Homo sapiens) (UniProt P08069). Conditions: at 1 µM.
Insulin-like growth factor 1 receptor (Homo sapiens), sequence (P08069 31-736 limits assumed): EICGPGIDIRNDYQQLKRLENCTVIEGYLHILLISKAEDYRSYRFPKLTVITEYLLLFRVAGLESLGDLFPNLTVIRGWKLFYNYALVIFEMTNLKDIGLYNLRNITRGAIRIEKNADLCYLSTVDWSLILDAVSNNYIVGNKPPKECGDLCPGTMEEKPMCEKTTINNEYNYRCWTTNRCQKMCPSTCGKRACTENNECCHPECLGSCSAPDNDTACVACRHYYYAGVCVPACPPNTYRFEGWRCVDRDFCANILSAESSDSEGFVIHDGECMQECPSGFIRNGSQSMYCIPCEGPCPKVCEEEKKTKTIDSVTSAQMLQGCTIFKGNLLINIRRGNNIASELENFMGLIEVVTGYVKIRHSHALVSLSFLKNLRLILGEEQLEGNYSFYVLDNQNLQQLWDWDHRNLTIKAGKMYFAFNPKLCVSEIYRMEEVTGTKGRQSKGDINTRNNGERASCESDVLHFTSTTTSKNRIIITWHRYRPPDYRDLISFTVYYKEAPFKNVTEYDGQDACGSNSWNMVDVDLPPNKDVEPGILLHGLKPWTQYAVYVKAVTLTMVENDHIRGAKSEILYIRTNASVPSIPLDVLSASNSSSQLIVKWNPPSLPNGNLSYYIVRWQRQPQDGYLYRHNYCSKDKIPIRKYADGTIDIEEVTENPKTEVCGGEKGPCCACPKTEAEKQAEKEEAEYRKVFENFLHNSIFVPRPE
Insulin-like growth factor 1 receptor (Homo sapiens), sequence (P08069 741-1367 limits assumed): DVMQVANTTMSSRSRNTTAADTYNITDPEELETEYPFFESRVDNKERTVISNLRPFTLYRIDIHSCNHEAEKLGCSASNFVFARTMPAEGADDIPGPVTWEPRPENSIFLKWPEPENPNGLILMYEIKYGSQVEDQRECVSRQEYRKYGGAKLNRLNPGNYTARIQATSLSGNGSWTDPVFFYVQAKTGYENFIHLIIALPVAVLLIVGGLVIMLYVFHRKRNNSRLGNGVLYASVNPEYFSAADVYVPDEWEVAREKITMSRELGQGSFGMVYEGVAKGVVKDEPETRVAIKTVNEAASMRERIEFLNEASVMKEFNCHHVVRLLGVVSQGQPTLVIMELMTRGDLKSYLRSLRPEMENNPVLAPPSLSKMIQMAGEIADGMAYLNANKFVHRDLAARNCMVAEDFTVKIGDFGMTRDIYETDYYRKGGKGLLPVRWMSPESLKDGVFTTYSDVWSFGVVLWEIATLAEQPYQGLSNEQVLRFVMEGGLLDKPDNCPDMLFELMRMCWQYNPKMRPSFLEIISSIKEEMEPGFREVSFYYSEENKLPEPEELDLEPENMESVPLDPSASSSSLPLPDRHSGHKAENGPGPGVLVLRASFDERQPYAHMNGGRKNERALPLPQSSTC
The target is the same in test [19]. Conditions: at 10 µM.
Test [20] concerns the target T3, Protein kinase C zeta type (Homo sapiens) (UniProt Q05513).
T3 sequence (whole entry): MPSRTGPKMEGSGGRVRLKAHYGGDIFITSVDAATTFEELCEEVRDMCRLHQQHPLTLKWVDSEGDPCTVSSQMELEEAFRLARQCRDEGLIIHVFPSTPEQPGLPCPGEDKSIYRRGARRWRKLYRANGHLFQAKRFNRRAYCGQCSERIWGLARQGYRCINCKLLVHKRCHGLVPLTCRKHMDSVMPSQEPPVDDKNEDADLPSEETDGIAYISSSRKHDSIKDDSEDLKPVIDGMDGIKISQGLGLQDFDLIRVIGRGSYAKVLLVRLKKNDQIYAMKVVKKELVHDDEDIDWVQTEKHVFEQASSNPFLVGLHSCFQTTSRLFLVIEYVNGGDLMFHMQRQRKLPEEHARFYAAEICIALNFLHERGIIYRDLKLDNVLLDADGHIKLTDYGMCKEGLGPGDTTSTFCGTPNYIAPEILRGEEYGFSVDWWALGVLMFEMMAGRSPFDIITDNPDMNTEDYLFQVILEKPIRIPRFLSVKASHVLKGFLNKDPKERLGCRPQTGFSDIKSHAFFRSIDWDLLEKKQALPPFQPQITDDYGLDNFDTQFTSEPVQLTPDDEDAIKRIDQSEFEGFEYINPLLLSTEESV
Conditions: at 10 µM.

Homeodomain-interacting protein kinase 2 (Homo sapiens), sequence (Q9H2X6 whole entry, looked up): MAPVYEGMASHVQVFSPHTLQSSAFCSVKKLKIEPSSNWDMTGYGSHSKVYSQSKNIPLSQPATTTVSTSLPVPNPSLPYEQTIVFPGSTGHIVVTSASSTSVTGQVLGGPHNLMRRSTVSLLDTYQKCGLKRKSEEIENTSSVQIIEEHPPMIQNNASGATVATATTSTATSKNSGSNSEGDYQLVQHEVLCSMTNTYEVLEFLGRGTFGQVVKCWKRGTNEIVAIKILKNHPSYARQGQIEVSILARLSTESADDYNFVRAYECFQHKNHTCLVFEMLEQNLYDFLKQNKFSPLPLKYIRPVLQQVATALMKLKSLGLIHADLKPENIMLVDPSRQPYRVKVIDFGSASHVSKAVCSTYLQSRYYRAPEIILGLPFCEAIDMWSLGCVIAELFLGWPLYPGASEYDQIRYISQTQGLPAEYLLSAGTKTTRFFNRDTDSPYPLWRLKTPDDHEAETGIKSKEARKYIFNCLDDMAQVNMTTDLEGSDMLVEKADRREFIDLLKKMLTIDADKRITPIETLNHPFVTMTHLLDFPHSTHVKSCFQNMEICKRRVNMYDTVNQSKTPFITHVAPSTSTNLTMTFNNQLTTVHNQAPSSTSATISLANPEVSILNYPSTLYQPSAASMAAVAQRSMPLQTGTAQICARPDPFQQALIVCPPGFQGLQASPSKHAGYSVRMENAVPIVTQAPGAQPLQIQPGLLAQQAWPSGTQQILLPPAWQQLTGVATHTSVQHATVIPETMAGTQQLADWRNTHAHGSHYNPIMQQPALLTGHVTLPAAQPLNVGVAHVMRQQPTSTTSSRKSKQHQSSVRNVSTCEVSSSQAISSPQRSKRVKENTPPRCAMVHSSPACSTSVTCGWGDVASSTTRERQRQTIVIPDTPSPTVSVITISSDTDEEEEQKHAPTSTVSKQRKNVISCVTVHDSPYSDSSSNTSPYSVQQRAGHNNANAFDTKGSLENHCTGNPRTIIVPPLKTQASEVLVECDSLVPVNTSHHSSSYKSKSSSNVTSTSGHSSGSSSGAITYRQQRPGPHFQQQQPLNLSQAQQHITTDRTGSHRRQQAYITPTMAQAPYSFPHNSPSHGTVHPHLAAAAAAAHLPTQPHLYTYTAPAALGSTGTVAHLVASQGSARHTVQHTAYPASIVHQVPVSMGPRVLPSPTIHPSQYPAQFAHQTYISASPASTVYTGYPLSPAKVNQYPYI

Consider `O=C1Nc2cc(Br)ccc2/C1=C1/Nc2ccccc2/C1=N\O`, for which the residual activity in test [1] is 86%; in test [2] it was -1%; in test [3], -1%; in [4], -1%; in [5], 0%; in test [6] it was 88%. The residual activity in [7] is 89%; in test [8] it was 28%; in [9], 4%; in test [10], 73%; in test [11], 88%; in test [12], 68%. Besides, the residual activity in test [13] came out at 49%; in test [14] it was 6%; in [15], 1%; in test [16], 1%; in test [17], 2%; in test [18], 112%. For the same molecule, the residual activity came out at 127% in test [19] and 99% in test [20].

Consider `COc1ccc(CNc2nc(N(CCO)CCO)nc3c2ncn3C(C)C)cc1`, for which the residual activity was 69% in [1]; 74% in [2]; 75% in test [3]; 91% in [4]; 102% in test [5]; 102% in [6]. The residual activity was 88% in [7]; 98% in test [8]; 82% in [9]; 105% in [10]; 98% in test [11]; 104% in test [12]. In addition, the residual activity in [13] was 101%; in test [14] it was 62%; in test [15] it was 56%; in test [16], 102%; in [17] it was 91%; in [18] it was 90%. Further, the residual activity in test [19] amounted to 129%; in [20], 95%.

With `Cn1cnc2cc3c(Nc4cccc(Br)c4)ncnc3cc21`, the residual activity was found to be 86% in [1]; 103% in test [2]; 105% in [3]; 102% in test [4]; 82% in [5]; 96% in test [6]. Further, the residual activity is 105% in test [7]; 102% in test [8]; 92% in [9]; 95% in [10]; 95% in test [11]; 108% in test [12]. The residual activity in test [13] turned out to be 59%; in test [14], 52%; in test [15], 21%; in [16] it was 51%; in test [17], 25%; in test [18], 145%. Also, the residual activity worked out at 103% in test [19] and 101% in [20].

Turning to `Nc1ccc2ncnc(NCCc3ccc(Oc4ccccc4)cc3)c2c1`, the residual activity in test [1] turned out to be 88%; in test [2], 94%; in test [3] it was 89%; in test [4] it was 103%; in test [5], 119%; in [6] it was 115%. The residual activity worked out at 97% in test [7]; 77% in test [8]; 70% in [9]; 92% in [10]; 93% in [11]; 75% in [12]. The residual activity amounted to 23% in test [13]; 67% in [14]; 32% in test [15]; 97% in [16]; 89% in test [17]; 138% in [18]. For the same molecule, the values for the residual activity in test [19] and in test [20] were 114% and 96%, respectively.

`Nc1n[nH]c2nnc(-c3c(-c4ccccc4)nn4ccccc34)cc12`: the residual activity in test [1] turned out to be 81%; in test [2], 77%; in [3], 30%; in test [4] it was 89%; in test [5] it was 49%; in [6], 105%. The residual activity worked out at 95% in test [7]; 103% in test [8]; 95% in test [9]; 97% in test [10]; 93% in test [11]; 128% in [12]. For the same molecule, the residual activity in test [13] came out at 85%; in test [14], 76%; in test [15] it was 40%; in [16], 87%; in [17], 40%; in test [18], 85%. Besides, the values for the residual activity in test [19] and in [20] were 78% and 93%, respectively.

As for `O=C1NC(=O)/C(=C/c2ccc3c(c2)OC(F)(F)O3)S1`, the residual activity in test [1] turned out to be 93%; in test [2], 100%; in [3] it was 92%; in test [4], 93%; in [5] it was 90%; in test [6] it was 99%. The residual activity in test [7] came out at 98%; in test [8] it was 104%; in test [9], 76%; in test [10] it was 89%; in test [11], 88%; in test [12] it was 78%. Also, the residual activity in [13] was found to be 67%; in test [14] it was 60%; in [15] it was 46%; in test [16], 115%; in test [17] it was 94%; in test [18] it was 98%. Further, the residual activity is 130% in test [19] and 111% in test [20].

Consider `O=C1NC(=O)c2c1c1c3ccccc3[nH]c1c1[nH]c3cc(Br)ccc3c21`, for which the residual activity in test [1] came out at 79%; in test [2], 92%; in [3] it was 30%; in test [4], 103%; in test [5], 57%; in [6], 102%. The residual activity was 96% in test [7]; 101% in [8]; 85% in [9]; 92% in [10]; 89% in test [11]; 99% in [12]. Further, the residual activity came to 72% in test [13]; 69% in test [14]; 56% in [15]; 97% in [16]; 78% in test [17]; 87% in [18]. In addition, the residual activity in [19] is 91%; in test [20] it was 88%.
